Pol kappa inh = inhibitors of human DNA polymerase kappa. Q9UBT6. purified Pol kappa, fluorescent DNA synthesis assay, 10 min. Potency, µM (titrated, usually from 107 µM), most hits filed as inhibitors. hit rate 0.53% among 400,000
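Here, compound and 10 nM enzyme are combined for 15 min at room temperature; adding 50 nM substrate (final) starts DNA synthesis, tracked by fluorescence at 0 and 10 min against buffer-only wells.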
Pol iota inh = inhibitors of human DNA polymerase iota | Pol iota fluorescent replication assay, 10 min | Q9UNA4 | hit rate 1% among 390,000 | Potency, µM (series often up to 115 µM), usual class: inhibitors
Target sequence (Q9UNA4 whole entry, looked up): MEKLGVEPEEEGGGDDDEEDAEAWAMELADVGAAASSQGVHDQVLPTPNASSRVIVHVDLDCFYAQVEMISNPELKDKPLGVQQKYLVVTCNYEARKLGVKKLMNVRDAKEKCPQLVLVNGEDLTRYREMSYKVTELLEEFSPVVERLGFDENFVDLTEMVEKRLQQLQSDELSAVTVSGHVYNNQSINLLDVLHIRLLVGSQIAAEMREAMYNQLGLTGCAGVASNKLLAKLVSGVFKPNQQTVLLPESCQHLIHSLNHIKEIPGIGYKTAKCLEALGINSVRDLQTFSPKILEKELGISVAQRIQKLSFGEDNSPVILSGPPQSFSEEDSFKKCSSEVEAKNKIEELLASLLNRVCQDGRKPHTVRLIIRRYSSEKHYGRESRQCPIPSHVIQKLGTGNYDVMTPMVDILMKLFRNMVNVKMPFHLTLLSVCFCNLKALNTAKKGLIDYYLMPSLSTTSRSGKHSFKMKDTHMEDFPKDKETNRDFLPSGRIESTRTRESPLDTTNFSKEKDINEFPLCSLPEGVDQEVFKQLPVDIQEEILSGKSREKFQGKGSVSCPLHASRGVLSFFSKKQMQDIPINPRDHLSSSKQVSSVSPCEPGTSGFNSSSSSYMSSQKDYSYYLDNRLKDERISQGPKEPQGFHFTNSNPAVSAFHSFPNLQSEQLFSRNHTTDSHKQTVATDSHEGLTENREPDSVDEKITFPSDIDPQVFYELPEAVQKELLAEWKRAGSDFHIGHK
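Fluorescent replication assay read twice, at 0 min and 10 min after adding 50 nM (final) substrate. Enzyme (10 nM) and compounds were first incubated 15 min at room temperature; enzyme-free buffer wells were negative controls.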
POLH inh = blocks human DNA polymerase eta activity | hit rate 1.2% among 390,000 | recombinant Pol eta, fluorescent DNA replication assay | Potency, µM (series often up to 114 µM), hits mostly inhibitors | Q9Y253
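Pol eta at 10 nM preincubated with compounds 15 min at room temperature; reaction started with fluorescent substrate (50 nM final) and read kinetically at 0 and 10 min.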
Pol beta inh = DNA polymerase beta (human) inhibition; P06746; Pol beta primer extension/strand displacement, fluorescence kinetic; Potency, µM (highest dose often 114 µM), usual class: inhibitors; hit rate 1.3% among 340,000; AID 485314
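Pol beta (10 nM) was preincubated with compound for 15 min at room temperature. The reaction was then started with 50 nM substrate and read immediately and after a further 10 min at room temperature.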
FEN1 inh = blocks human flap endonuclease 1; P39748; Recombinant FEN1 flap cleavage, fluorescence, 15 min; Potency, µM (series often up to 114 µM), hits mostly inhibitors; hit rate 0.35% among 390,000; AID 588795; note: nearly all actives have a fitted effect of over 65% in size
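Concentration–response screening of FEN1 (10 nM): 15 min compound preincubation at room temperature, reaction started with 50 nM substrate and read at 0 and 15 min. Corrected, normalized data were fitted by a four-parameter Hill equation.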
TDP1 inh = TDP1 (human) enzyme inhibition; Q9NUW8; recombinant TDP1, AlphaScreen DNA substrate cleavage; hit rate 0.28% among 350,000; Potency, µM (series often up to 130 µM), usual class: inhibitors; AID 485290; note: nearly all actives have a fitted effect of over 40% in size
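Recombinant E. coli-expressed Tdp1 (1 nM) preincubated with compound 15 min at RT, then 5'-biotin/3'-phosphotyrosine-FITC DNA substrate (15 nM) added for 5 min. AlphaScreen beads (10 ug/ml) added, 10 min RT; tyrosine-FITC cleavage read as signal loss.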
A number is an active result; i = inactive; ? = inconclusive; nt = no result shown; ! = a repeat was not active; [ ] = another dose, or the depositor's remark. The list is not random: actives were taken first. Their share in the collection is about 2.4%. Calls come from the whole dose curve; as a rule, active = well fitted curve in the direction sought with a large enough effect; inconclusive = small, poorly fitted or top-dose-only effect, or another doubt; inactive = no such curve, though single readings can be large; an effect the other way counts as inactive or inconclusive.

SMILES	Pol kappa inh	Pol iota inh	POLH inh	Pol beta inh	FEN1 inh	TDP1 inh
CCOc1cccc2c1Oc1nc(-c3ccccc3)nc(SCC(=O)Nc3ccc(F)cc3)c1C2	i	i	i	i	i	i
COc1ccc2nc(SCC(=O)Nc3ccccc3)[nH]c2c1	i	i	i	28.2µM	i	i
CC(=O)c1c(C(C)=O)c(C)n(-c2ccc(C(=O)O)cc2)c1C	i	i	i	i	i	i
COC(=O)c1ccccc1NC(=O)/C=C/c1ccco1	i	?	18µM	i	i	i
O=C(COc1ncnc2scc(-c3ccc(F)cc3)c12)NCc1ccco1	i	i	?	i	i	i
CCCc1nn2c(=O)cc(COC(=O)c3cccc(NC(=O)c4cccs4)c3)nc2s1	i	?	i	3.5µM	i	i
Brc1cccc[n+]1C/C=C/C[n+]1ccccc1Br	i	i	nt	nt	i	nt
CC(C)CN1CCc2nc(N3CCN(c4ncccn4)CC3)ncc2C1	i	i	i	i	i	i
CC1NC(=O)C(N)CNC(=O)C(C2CCN=C(N)N2)NC(=O)/C(=C/NC(N)=O)NC(=O)C(CNC(=O)CC(N)CCCN)NC1=O (stereo unspecified)	i	nt	nt	nt	nt	i
COc1ccc(OC)c(-c2csc(NC(=O)COC(=O)c3ccc(NC(=O)CC#N)cc3)n2)c1	50µM	28µM	20µM	nt	79µM	i
CCC(C(=O)Nc1cc(-c2cn3cccnc3n2)ccc1C)c1ccccc1 (stereo unspecified)	i	i	i	40µM	i	i
O=c1oc2c(O)c(O)cc3c(=O)oc4c(O)c(O)cc1c4c23	0.794µM!	1.12µM!	0.794µM	0.159µM	1.58µM	0.1µM
COc1ccc(C2c3c(N)nc(CCc4ccccc4)nc3Oc3ccc4ccccc4c32)cc1OC (stereo unspecified)	nt	nt	nt	nt	nt	i
Brc1ccc(C2Nc3cccc4cccc(c34)N2)o1	i	?	i	i	28.2µM	?
CCOC(=O)c1cc(-c2ccccc2)nn1Cc1cc(CC)no1	i	i	i	nt	i	nt
O=C(O)CCc1ccc(-c2ccccc2)n1CC(=O)O	i	?	i	i	i	i
CCn1cc(CN2CCC(n3nccc3NC(=O)c3ccccc3C)CC2)c(C)n1	i	i	i	i	i	i
O=c1c2c(nc3cc(-c4ccccc4Cl)[nH]n13)CCS2	i	i	i	35.5µM	i	i
COc1ccc(OC)c(NC(=O)C2CCCN(S(=O)(=O)c3ccc4[nH]c(=O)ccc4c3)C2)c1 (stereo unspecified)	i	i	i	i	i	i
CC1=C(CO)C(=O)OC([C@@H](C)C2CC[C@H]3C4C[C@H]5O[C@]56[C@@H](O)C=CC(=O)[C@]6(C)C4CC[C@]23C)C1 (stereo partly specified)	i	?	50µM	?	i	nt
CN(C)c1ccc(/C=C/c2ccnc3c(Cl)cccc23)cc1	i	i	nt	nt	i	nt
O=C(NNc1ccc(F)cc1F)c1cccs1	i	i	nt	nt	i	nt
COCCn1c(=O)c(C)nc2cnc(N3CCNCC3)nc21	i	nt	nt	nt	nt	nt
Cc1cc2c(s1)c1cnn(Cc3ccccc3)c(=O)c1n2C	nt	nt	nt	nt	nt	i
Cc1ccc(-n2ccc(=O)c(C(=O)Nc3ccc(S(=O)(=O)Nc4nccc(C)n4)cc3)n2)cc1	i	?	40µM	i	i	?
SMILES	Pol kappa inh	Pol iota inh	POLH inh	Pol beta inh	FEN1 inh	TDP1 inh
O=C(CSc1nc2[nH]ncc2c(=O)[nH]1)Nc1cccc(Cl)c1	i	i	i	nt	i	i
N#Cc1nc(Nc2ccc(Br)cc2)nc(NC2CCCC2)n1	nt	nt	nt	nt	nt	i
N#Cc1nc(Nc2cc(F)cc(F)c2)c2ncn(C3CCCC3)c2n1	nt	nt	nt	nt	nt	i
COc1ccccc1NC(=O)CCSCCC(=O)Nc1ccccc1OC	i	i	?	56.2µM	i	i
O=C1N=c2ccc(Br)cc2=C1c1sc(=S)n(NS(=O)(=O)c2ccccc2)c1O	i	i	i	i	79µM	i
COc1cccc(NS(=O)(=O)c2ccc3[nH]cc(C(=O)NCCc4ccc(C)cc4)c(=O)c3c2)c1	i	?	?	?	i	nt
CCOC(=O)c1cc(-c2ccccc2)n(CCCC(=O)Nc2cc(C)ccc2OC)c1C	i	i	i	i	i	i
Cc1cc(C)c2nc(N3CCCN(C(=O)c4ccco4)CC3)c(C#N)cc2c1	i	i	?	39.8µM	i	i
CC1CCN(C(=O)CCn2c(=O)oc3ccc(Cl)cc32)CC1	nt	nt	i	nt	nt	nt
Cc1cccc(C)c1NC(=O)CN1CCN(C(=O)c2ccc(OCc3cn4ccccc4n3)cc2)CC1	i	?	?	nt	i	45µM
C[C@H]1CN([C@@H](C)CO)C(=O)CCCn2cc(nn2)CO[C@@H]1CN(C)S(=O)(=O)c1ccc(C#N)cc1	nt	nt	i	nt	nt	nt
NC1=C(Br)C(=O)c2ncccc2C1=O	i	11µM	18µM	nt	i	nt
O=C1C(Nc2ccc(O)cc2)=C/C(=N/S(=O)(=O)c2cccs2)c2ccccc21	i	6.31µM	?	i	?	i
Cc1ccc(NC(=O)C2CCN(c3nnc(C)c4c(C)n(-c5ccccc5)nc34)CC2)cc1Cl	i	i	i	i	i	i
CN(Cc1ccccc1)c1ccc(-c2nc(-c3ccco3)no2)cc1[N+](=O)[O-]	i	i	i	i	i	i
Cc1ccccc1NC(=O)Cn1c(=O)n(CCC(=O)N2CCc3ccccc3C2)c(=O)c2ccccc21	i	i	i	i	i	i
O=C1Nc2ccc3sc4ccccc4c3c2C1=O	i	22µM	?	5.6µM	?	?
CCOc1ccccc1NC(=O)CSC1=Nc2ccccc2C2=NC(CC(=O)NCc3ccc4c(c3)OCO4)C(=O)N12 (stereo unspecified)	i	?	?	i	i	i
COc1ccccc1CNC(=O)C1CCN(S(=O)(=O)c2ccc3nc4c(c(C(=O)O)c3c2)CCCC4)CC1	i	79.4µM	?	i	i	i
NN1C(=O)/C(=C\c2ccco2)SC1=S	?	?	i	7.9µM	i	nt
O=C(Nc1ccc2nn(-c3ccccc3)nc2c1)c1ccc2c(c1)OCO2	i	i	?	39.8µM	i	nt
COc1ccc(S(=O)(=O)Nc2cccc3c2O[C@H](CN(C)C)[C@@H](C)CN([C@H](C)CO)C3=O)cc1	i	i	i	nt	i	i
C=Cc1ccc(Cn2c(C(=O)O)c(CNC3CCCCC3)c3ccc(OC)cc32)cc1	i	?	?	35µM	i	i
O=C(CCc1ccccc1)NNC(=O)c1ccc(NC(=O)c2ccccc2)cc1	i	?	?	22µM	i	nt
Nc1cn(C2OC(CO)C(O)C2O)c(=O)[nH]c1=O (stereo unspecified)	i	i	i	i	i	56µM
SMILES	Pol kappa inh	Pol iota inh	POLH inh	Pol beta inh	FEN1 inh	TDP1 inh
O=C(O)c1ccc(C=NN=Cc2ccco2)cc1	i	i	i	nt	i	nt
COc1cccc(CNC(=O)COCc2cc(-c3ccc4c(c3)OCO4)on2)c1	i	i	i	i	i	i
Cc1ccc(C)c(NC(=O)CSc2ncnc3nc[nH]c23)c1	i	?	i	i	i	i
Cc1ccc(C)c(N2CCN(CCCNC(=O)Cn3c(-c4cccs4)cc4ccccc43)CC2)c1	i	i	i	i	i	i
CCNc1ccccc1CP(=O)(c1ccccc1)c1ccccc1O (stereo unspecified)	i	14µM	i	50µM	i	nt
Cc1noc(C)c1C(=O)N1CCC[C@@]2(CCN(C(=O)Nc3cccc(F)c3)C2)C1	i	nt	nt	nt	nt	nt

Screening data as filed in PubChem.
